A selection: hits, their analogues and other compounds. The true share with any hit is near 3.4%.
SMARCA2 activ – SMARCA2 (BRM) function activators, primary screen, cell-based, luminescence, high throughput. MG213 cells, MMTV-luciferase reporter, dexamethasone, overnight. activation, % at 9.1 µM. 370,000 tested, 1% active. AID 652017, 2013; in the data active = activation above about 7.8%;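 note: 0% = vehicle wells and 100% = reference activator wells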
COUP-TFII inh – NR2F2 transcriptional activity inhibitors, primary screen, cell-based, luciferase reporter, HEK293T, luminescence | 370,000 tested, 0.7% active | HEK293T NGFI-A luciferase reporter | AID 686940, 2013 | inhibition, % at 8.6 µM;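 active = inhibition above a per-plate cutoff, mean inhibition of test wells between control levels plus 3 SD, cut at about 38% in these data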;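 note: cells cotransfected with COUP-TFII expression vector driving the NGFI-A reporter; 0% = median of COUP-TF2 test wells and 100% = reporter-only cells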
GalR3 antag – GalR3 antagonists in HEK293 cells, primary screen, cell-based, fluorescence readout; Galanin receptor type 3 (Homo sapiens), O60755; HEK293 GalR3-CNG cAMP membrane potential fluorescence; galR3 body fused to GalR1 C-terminus; inhibition, % at 3 µM; 360,000 tested, 0.44% active;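 active = inhibition above the screen-wide average plus 3 SD, cut at about 13% in these data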;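 note: forskolin and galanin both at EC90 stimulate the cells; cAMP rise reported by CNG channel membrane potential dye signal; 0% = forskolin plus galanin with DMSO and 100% = forskolin alone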
Target sequence (O60755 1-299 limits assumed): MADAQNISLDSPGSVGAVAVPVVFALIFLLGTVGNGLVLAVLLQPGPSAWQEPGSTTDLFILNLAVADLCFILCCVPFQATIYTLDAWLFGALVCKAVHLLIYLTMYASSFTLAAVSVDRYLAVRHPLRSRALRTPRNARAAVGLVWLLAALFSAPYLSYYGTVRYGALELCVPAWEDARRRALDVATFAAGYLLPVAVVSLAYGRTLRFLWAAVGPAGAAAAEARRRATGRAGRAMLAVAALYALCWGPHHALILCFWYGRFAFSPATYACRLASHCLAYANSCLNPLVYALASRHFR
Cardio protect – cardioprotection against H2O2-induced cell death, primary screen, uHTS, H9c2 cells, ATPLite luminescence. protection from H2O2 cell death, % at 20 µM. AID 588492, 2011. 360,000 tested, 0.63% active. H9c2 cardiomyocytes, H2O2 injury protection, 2 h;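 active = compounds giving at least 50% protection of heart cells from peroxide-induced death in the single-dose screen, raw or plate-pattern-corrected value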;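 note: 0% = DMSO wells with peroxide and 100% = DMSO wells without peroxide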
FXN GAA850 act – FXN promoter activators, primary screen, cell-based, luciferase luminescence, HEK293 lucGAA850; HEK293 lucGAA850 FXN promoter luciferase reporter, 24 h; percent of 10 µM SAHA response; activation, % at 6 µM; 360,000 tested, 0.56% active; AID 540364, 2011;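 active = activation above the average of all compounds screened plus 3 SD, cutoff fixed separately per campaign, cut at about 7.5% in these data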;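 note: 0% = DMSO wells and 100% = 10 µM SAHA wells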
Gli-Sufu block – Gli-Sufu pathway antagonists, primary screen, luciferase luminescence, Sufu-KO-LIGHT cells, uHTS; Sufu-KO-LIGHT fibroblasts, Gli luciferase reporter luminescence; inhibition, % at 5 µM; 340,000 tested, 0.74% active; AID 588413, 2011;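 active = inhibition above about 55%, limit read from the data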;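 note: 0% = DMSO-treated cells and 100% = wells with medium but no cells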
Gli-Sufu confirm – Gli-SUFU pathway antagonists, confirmation, single concentration, luciferase luminescence, Sufu-KO-LIGHT cells; 2,500 tested, 40% active; inhibition, % at 5 µM; Gli luciferase reporter; shares compounds with Gli-Sufu block;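 active = mean inhibition at 5 µM reaching about 45%, limit read from the data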;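 note: plate controls were DMSO-treated cells for no effect and wells lacking cells for full effect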
Gli cytotox – cytotoxicity in Sufu-KO-LIGHT cells, confirmation, cytotoxicity control for Gli-SUFU antagonist project, cell-based, ATP luminescence, single concentration | shares compounds with Gli-Sufu block | cytotoxicity, % at 5 µM | 2,500 tested, 32% active | AID 651994, 2013;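 active = mean cytotoxicity at 5 µM above about 25%, limit read from the data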;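 note: cells exposed to compound overnight for roughly 16 to 18 hours; plate controls were DMSO wells with cells for no effect and medium without cells for full effect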
Wnt3a cs – Wnt3a reporter signal inhibition, confirmation, counter-screen for Gli-SUFU antagonist project, Wnt-LIGHT cells, luminescence, single concentration | 2,500 tested, 20% active | Wnt3a-driven luciferase reporter | shares compounds with Gli-Sufu block | inhibition, % at 6.25 µM | AID 651995, 2013;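 active = mean inhibition above about 25%, limit read from the data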
GalR3 antag conf – GalR3 antagonist hit confirmation, cell-based, fluorescence, triplicate; shares compounds with GalR3 antag; HEK293 GalR3 CNG cAMP biosensor, membrane potential fluorescence; galR3 fused to GalR1 carboxy tail; challenged with forskolin and galanin at EC90; inhibition, % at 3 µM; 1,600 tested, 59% active;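 active = inhibition above the primary screen's cutoff, the mean inhibition of all screened compounds plus 3 SD, cut at about 13% in these data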;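 note: 0% = forskolin plus galanin and 100% = forskolin alone with DMSO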
CNG parental – nonspecific cAMP agonists in parental HEK-CNG cells, counter-screen for GalR3 antagonist project, cell-based, fluorescence, high throughput. HEK293-CNG parental cells, cAMP membrane potential fluorescence; normalised: DMSO wells 0%, forskolin wells 100%. 1,600 tested, 10% active. activation, % at 3 µM. shares compounds with GalR3 antag; in the data active = activation above about 1.3%
Active calls of the source: *; · = no result given.

SMILES | SMARCA2 activ | COUP-TFII inh | GalR3 antag | Cardio protect | FXN GAA850 act | Gli-Sufu block | Gli-Sufu confirm | Gli cytotox | Wnt3a cs | GalR3 antag conf | CNG parental
Cc1cc(C#N)c(C)c(SCc2[nH]nc3c2C(c2ccccc2)C(C#N)=C(N)O3)n1 (centres undefined) | 1.6 | 0.8 | 26.5* | -4.3 | -1.1 | 57.8* | 24.9 | 15.7 | 0.1 | 12.1 | 0.8
C=CCNc1nc2c(c(=O)n(C)c(=O)n2C)n1CCCCCC | -6.2 | 61.0* | 40.6* | -12.2 | -5.9 | 68.7* | 74.7* | 35.5* | 40.0* | 83.0* | 0.0
COC(=O)CCn1nnc(-c2cccs2)n1 | 1.3 | 1.7 | -4.4 | -2.1 | -2.5 | 1.4 | · | · | · | · | ·
Cc1ccc(C)n1-c1ccc(-c2nnco2)cc1 | · | · | · | 9.5 | -0.2 | · | · | · | · | · | ·
Cc1ccc(N2CC(C(=O)Nc3nc4ccc(S(C)(=O)=O)cc4s3)CC2=O)cc1C (centres undefined) | 0.2 | 8.0 | -10.2 | -3.4 | -1.6 | 50.8 | 18.6 | 13.4 | -43.1 | · | ·
CC(C)CNC(=O)[C@H]1N2C(=O)c3ccccc3C2SC1(C)C (some centres undefined) | -3.5 | -0.5 | -8.6 | 1.1 | 0.7 | · | · | · | · | · | ·
CS(=O)(=O)N(CC(=O)Nc1ccccc1Sc1ccccc1)c1ccc(F)cc1 | 0.2 | -0.8 | -2.4 | -19.1 | 0.9 | 64.6* | 27.9 | 5.6 | -4.8 | · | ·
CN(C)C1=NC[C@H](Cc2ccccc2)N1CCCC1CCCC1 | 1.0 | 12.7 | -8.6 | -20.9 | -4.0 | 56.5* | 43.8 | 31.4* | 13.1 | · | ·
COc1cccc(OC)c1/C(O)=C(\C#N)c1nc2ccccc2[nH]1 | 4.2 | 11.5 | -4.0 | 12.4 | 2.0 | 51.4 | 19.1 | 22.1 | -7.3 | · | ·
O=C(Nc1ccccc1Cc1ccccc1)c1ccccc1NS(=O)(=O)c1ccc(Cl)s1 | -8.5 | 29.3 | 96.2* | -15.9 | -4.8 | 58.8* | 62.6* | 30.1* | 56.9* | 103.5* | -0.5
COc1ccc(OC)c(CN2CCC(Cc3ccccc3)CC2)c1 | -1.3 | 4.5 | -10.5 | 1.4 | -1.5 | 24.8 | · | · | · | · | ·
CC(=O)c1c(C)[nH]c(C(=O)OCC(=O)Nc2ccc(C)cc2[N+](=O)[O-])c1C | -8.0 | 28.5 | 12.9* | -7.9 | 0.4 | 77.3* | 80.0* | 26.5* | 27.6* | 106.5* | -1.0

Screening results from PubChem BioAssay.
